Among all 5,500 compounds or so, about 2,000 (36%) were called active. Roughly 18% stayed inconclusive and do not appear here. Cut-off read from the data, not from the text of the source: active = normalized growth mostly below about 0.91 (no sharp cut-off); inconclusive = no clear call, values can overlap the other calls; inactive = mostly above about 0.92. The list shows a part of the results.
Test: chemical genetic growth profiling, strain panel (AID 1159580);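 note: tested at 20 µM; growth read once vehicle control cultures reached saturation at 30 °C; 1 = growth at the plate median or of vehicle wells; lower values mean less growth of the strain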
Conditions: S. cerevisiae deletion strains, growth OD
[1] = locus YDL101C, strain DUN1, hits give low values
[2] = locus YHR030C, strain SLT2, hits give low values

Measured: normalized growth

c1ccc(-c2csc(-c3ccncc3)n2)cc1
active: locus YAL013W, strain DEP1, hits give low values 0.916 | [2] 0.22 | locus YKL190W, strain CNB1, hits give low values 0.894 | locus YLR039C, strain RIC1, hits give low values 0.371 | locus YLR085C, strain ARP6, hits give low values 0.535 | locus YLR262C, strain YPT6, hits give low values 0.384 | locus YML094W, strain GIM5, hits give low values 0.814 | locus YNL298W, strain CLA4 (second series), hits give low values 0.829 | locus YOL006C, strain TOP1, hits give low values 0.379 | locus YPL241C, strain CIN2, hits give low values 0.8 | locus YPR135W, strain CTF4, hits give low values 0.515
inactive: locus YBR229C, strain ROT2, hits give low values 0.979 | locus YCL061C, strain MRC1, hits give low values 0.944 | [1] 0.967 | locus YDR150W, strain NUM1, hits give low values 0.934 | locus YEL061C, strain CIN8, hits give low values 0.914 | locus YGR078C, strain PAC10, hits give low values 0.974 | locus YGR229C, strain SMI1, hits give low values 0.958 | locus YHR087W, strain rtc3, hits give low values 0.981 | locus YJL187C, strain SWE1, hits give low values 1.03 | locus YJR043C, strain POL32, hits give low values 0.974 | locus YJR075W, strain HOC1, hits give low values 0.987 | locus YLR058C, strain SHM2 (second series), hits give low values 0.972 | locus YMR219W, strain ESC1, hits give low values 0.971 | locus YMR263W, strain SAP30, hits give low values 0.946 | locus YMR307W, strain GAS1, hits give low values 0.737 | locus YNL128W, strain TEP1, hits give low values 0.937 | locus YNL153C, strain GIM3, hits give low values 0.964 | locus YNL322C, strain KRE1, hits give low values 0.989 | locus YNR030W, strain Alg12, hits give low values 0.901 | locus YPL055C, strain LGE1, hits give low values 0.832

Brc1ccc(-c2csc(-c3ccncc3)n2)cc1
active: [1] 0.888 | locus YDR052C, strain DBF4, hits give low values 0.892 | locus YDR054C, strain cdc34, hits give low values 0.862 | locus YDR226W, strain ADK1, hits give low values 0.895 | locus YER133W, strain GLC7, hits give low values 0.683 | locus YFL009W, strain cdc4, hits give low values 0.878 | locus YGR040W, strain KSS1, hits give low values 0.59 | locus YGR052W, strain FMP48, hits give low values 0.41 | locus YGR092W, strain DBF2, hits give low values 0.443 | [2] 0.312 | locus YJL095W, strain BCK1, hits give low values 0.149 | locus YJR066W, strain TOR1, hits give low values 0.24 | locus YKL203C, strain TOR2, hits give low values 0.221 | locus YLR113W, strain HOG1, hits give low values 0.315 | locus YNL183C, strain NPR1, hits give low values 0.257 | locus YNL207W, strain RIO2, hits give low values 0.839 | locus YOR119C, strain RIO1, hits give low values 0.306 | locus YOR231W, strain MKK1, hits give low values 0.488 | locus YPL153C, strain RAD53, hits give low values 0.609 | locus YPL204W, strain HRR25, hits give low values 0.64 | locus YPL256C, strain CLN2, hits give low values 0.578 | strain NNK1, hits give low values 0.875
inactive: locus YAR019C, strain CDC15, hits give low values 0.909 | locus YBL105C, strain PKC1, hits give low values 0.943 | locus YBR135W, strain CKS1, hits give low values 0.904 | locus YBR136W, strain MEC1, hits give low values 0.916 | locus YBR160W, strain CDC28, hits give low values 0.904 | locus YDL017W, strain CDC7, hits give low values 0.923 | locus YDL028C, strain MPS1, hits give low values 0.92 | locus YDL108W, strain KIN28, hits give low values 0.932 | locus YDL132W, strain cdc53, hits give low values 0.94 | locus YDL214C, strain PRR2, hits give low values 0.848 | locus YDR477W, strain SNF1, hits give low values 0.705 | locus YER123W, strain YCK3, hits give low values 0.703 | locus YFL029C, strain CAK1, hits give low values 0.911 | locus YFR003C, strain YPI1, hits give low values 0.942 | locus YFR019W, strain FAB1, hits give low values 0.874 | locus YFR028C, strain CDC14, hits give low values 0.895 | locus YHR079C, strain IRE1, hits give low values 0.632 | locus YHR082C, strain KSP1, hits give low values 0.635 | locus YHR205W, strain SCH9, hits give low values 0.622 | locus YIL147C, strain SLN1, hits give low values 0.919 | locus YJL128C, strain PBS2, hits give low values 0.958 | locus YJL157C, strain FAR1, hits give low values 0.847 | locus YJR016C, strain ILV3, hits give low values 0.914 | locus YJR066W, strain TOR1 (second series), hits give low values 0.797 | locus YKL048C, strain ELM1, hits give low values 0.889 | locus YKL067W, strain YNK1, hits give low values 0.856 | locus YKL101W, strain HSL1, hits give low values 0.889 | locus YKL193C, strain SDS22, hits give low values 0.891 | locus YLR133W, strain CKI1, hits give low values 0.844 | locus YLR403W, strain SFP1, hits give low values 0.689 | locus YML070W, strain DAK1, hits give low values 0.77 | locus YMR001C, strain CDC5, hits give low values 0.901 | locus YMR205C, strain PFK2 (second series), hits give low values 0.854 | locus YMR277W, strain FCP1, hits give low values 0.892 | locus YNL006W, strain LST8, hits give low values 0.939 | locus YNL020C, strain ARK1, hits give low values 0.868 | locus YNL161W, strain CBK1, hits give low values 0.908 | locus YNL222W, strain SSU72, hits give low values 0.938 | locus YNL307C, strain MCK1 (second series), hits give low values 0.847 | locus YOL078W, strain AVO1, hits give low values 0.898 | locus YOL136C, strain PFK27, hits give low values 0.846 | locus YOR061W, strain CKA2, hits give low values 0.925 | locus YOR329C, strain SCD5, hits give low values 0.933 | locus YPL031C, strain PHO85, hits give low values 0.687 | locus YPL209C, strain IPL1, hits give low values 0.919 | locus YPR025C, strain CCL1, hits give low values 0.92 | locus YPR106W, strain ISR1, hits give low values 0.919 | locus YPR111W, strain DBF20, hits give low values 0.902 | strain TSCII, hits give low values 0.88
